# Reference: PubChem BioAssay AID1159580 (chemical genetic matrix, 2015)
# The campaign covered roughly 5,500 compounds. About 2,000 (36%) were called active. Another 18% or so got no clear call; they are omitted. This is one part of the list. Unmarked numbers belong to inactive results. Cut-off read from the data, not from the text of the source: active = normalized growth mostly below about 0.91 (no sharp cut-off); inconclusive = no clear call, values can overlap the other calls; inactive = mostly above about 0.92.
# Assay: chemical genetic growth profiling, strain panel (AID 1159580);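 note: tested at 20 µM; growth read once vehicle control cultures reached saturation at 30 °C; 1 = growth at the plate median or of vehicle wells; lower values mean less growth of the strain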
# Conditions: S. cerevisiae deletion strains, growth OD
# [1] = locus YDL101C, strain DUN1, stronger effect = lower value
# [2] = locus YHR030C, strain SLT2, stronger effect = lower value
smiles,measurement,setting,value
CCCCCCCCCCCCSc1ncn[nH]1,normalized growth,"locus YAR019C, strain CDC15, stronger effect = lower value",0.985
same,normalized growth,"locus YBL105C, strain PKC1, stronger effect = lower value",0.976
same,normalized growth,"locus YBR135W, strain CKS1, stronger effect = lower value",0.968
same,normalized growth,"locus YBR136W, strain MEC1, stronger effect = lower value",0.973
same,normalized growth,"locus YBR160W, strain CDC28, stronger effect = lower value",0.971
same,normalized growth,"locus YDL017W, strain CDC7, stronger effect = lower value",0.977
same,normalized growth,"locus YDL028C, strain MPS1, stronger effect = lower value",0.976
same,normalized growth,[1],0.975
same,normalized growth,"locus YDL108W, strain KIN28, stronger effect = lower value",0.969
same,normalized growth,"locus YDL132W, strain cdc53, stronger effect = lower value",0.976
same,normalized growth,"locus YDL214C, strain PRR2, stronger effect = lower value",0.735
same,normalized growth,"locus YDR052C, strain DBF4, stronger effect = lower value",0.975
same,normalized growth,"locus YDR054C, strain cdc34, stronger effect = lower value",0.98
same,normalized growth,"locus YDR226W, strain ADK1, stronger effect = lower value",0.968
same,normalized growth,"locus YDR477W, strain SNF1, stronger effect = lower value",0.734
same,normalized growth,"locus YER123W, strain YCK3, stronger effect = lower value",0.645
same,normalized growth,"locus YER133W, strain GLC7, stronger effect = lower value",0.88
same,normalized growth,"locus YFL009W, strain cdc4, stronger effect = lower value",0.971
same,normalized growth,"locus YFL029C, strain CAK1, stronger effect = lower value",0.981
same,normalized growth,"locus YFR003C, strain YPI1, stronger effect = lower value",0.977
same,normalized growth,"locus YFR019W, strain FAB1, stronger effect = lower value",0.443 (active)
same,normalized growth,"locus YFR028C, strain CDC14, stronger effect = lower value",0.977
same,normalized growth,"locus YGR040W, strain KSS1, stronger effect = lower value",0.817
same,normalized growth,"locus YGR052W, strain FMP48, stronger effect = lower value",0.511 (active)
same,normalized growth,"locus YGR092W, strain DBF2, stronger effect = lower value",0.595
same,normalized growth,[2],0.135 (active)
same,normalized growth,"locus YHR079C, strain IRE1, stronger effect = lower value",0.254 (active)
same,normalized growth,"locus YHR082C, strain KSP1, stronger effect = lower value",0.209 (active)
same,normalized growth,"locus YHR205W, strain SCH9, stronger effect = lower value",0.294 (active)
same,normalized growth,"locus YIL147C, strain SLN1, stronger effect = lower value",0.978
same,normalized growth,"locus YJL095W, strain BCK1, stronger effect = lower value",0.279 (active)
same,normalized growth,"locus YJL128C, strain PBS2, stronger effect = lower value",0.939
same,normalized growth,"locus YJL157C, strain FAR1, stronger effect = lower value",0.728
same,normalized growth,"locus YJR016C, strain ILV3, stronger effect = lower value",0.975
same,normalized growth,"locus YJR066W, strain TOR1 (second series), stronger effect = lower value",0.738
same,normalized growth,"locus YJR066W, strain TOR1, stronger effect = lower value",0.297 (active)
same,normalized growth,"locus YKL048C, strain ELM1, stronger effect = lower value",0.821
same,normalized growth,"locus YKL067W, strain YNK1, stronger effect = lower value",0.85
same,normalized growth,"locus YKL193C, strain SDS22, stronger effect = lower value",0.976
same,normalized growth,"locus YKL203C, strain TOR2, stronger effect = lower value",0.731
same,normalized growth,"locus YLR113W, strain HOG1, stronger effect = lower value",0.479 (active)
same,normalized growth,"locus YLR133W, strain CKI1, stronger effect = lower value",0.566 (active)
same,normalized growth,"locus YLR403W, strain SFP1, stronger effect = lower value",0.447 (active)
same,normalized growth,"locus YML070W, strain DAK1, stronger effect = lower value",0.789
same,normalized growth,"locus YMR001C, strain CDC5, stronger effect = lower value",0.976
same,normalized growth,"locus YMR205C, strain PFK2 (second series), stronger effect = lower value",0.771
same,normalized growth,"locus YMR277W, strain FCP1, stronger effect = lower value",0.975
same,normalized growth,"locus YNL006W, strain LST8, stronger effect = lower value",0.986
same,normalized growth,"locus YNL020C, strain ARK1, stronger effect = lower value",0.523 (active)
same,normalized growth,"locus YNL161W, strain CBK1, stronger effect = lower value",0.981
same,normalized growth,"locus YNL183C, strain NPR1, stronger effect = lower value",0.444 (active)
same,normalized growth,"locus YNL207W, strain RIO2, stronger effect = lower value",0.978
same,normalized growth,"locus YNL222W, strain SSU72, stronger effect = lower value",0.972
same,normalized growth,"locus YNL307C, strain MCK1 (second series), stronger effect = lower value",0.478 (active)
same,normalized growth,"locus YOL078W, strain AVO1, stronger effect = lower value",0.973
same,normalized growth,"locus YOL136C, strain PFK27, stronger effect = lower value",0.723
same,normalized growth,"locus YOR061W, strain CKA2, stronger effect = lower value",0.84
same,normalized growth,"locus YOR119C, strain RIO1, stronger effect = lower value",0.655
same,normalized growth,"locus YOR231W, strain MKK1, stronger effect = lower value",0.439 (active)
same,normalized growth,"locus YOR329C, strain SCD5, stronger effect = lower value",0.984
same,normalized growth,"locus YPL031C, strain PHO85, stronger effect = lower value",0.542 (active)
same,normalized growth,"locus YPL153C, strain RAD53, stronger effect = lower value",0.556 (active)
same,normalized growth,"locus YPL204W, strain HRR25, stronger effect = lower value",0.556 (active)
same,normalized growth,"locus YPL209C, strain IPL1, stronger effect = lower value",0.982
same,normalized growth,"locus YPL256C, strain CLN2, stronger effect = lower value",0.318 (active)
same,normalized growth,"locus YPR025C, strain CCL1, stronger effect = lower value",0.972
same,normalized growth,"locus YPR106W, strain ISR1, stronger effect = lower value",0.991
same,normalized growth,"locus YPR111W, strain DBF20, stronger effect = lower value",0.973
same,normalized growth,"strain NNK1, stronger effect = lower value",0.983
same,normalized growth,"strain TSCII, stronger effect = lower value",0.975
CCCCCCCCCCCCSc1nnc(N)s1,normalized growth,"locus YAL013W, strain DEP1, stronger effect = lower value",1.01
same,normalized growth,"locus YBR229C, strain ROT2, stronger effect = lower value",0.994
same,normalized growth,[1],1.05
same,normalized growth,"locus YDR150W, strain NUM1, stronger effect = lower value",1.01
same,normalized growth,"locus YEL061C, strain CIN8, stronger effect = lower value",1
same,normalized growth,"locus YGR078C, strain PAC10, stronger effect = lower value",0.999
same,normalized growth,"locus YGR229C, strain SMI1, stronger effect = lower value",0.977
same,normalized growth,[2],0.964
same,normalized growth,"locus YHR087W, strain rtc3, stronger effect = lower value",1.02
same,normalized growth,"locus YJL187C, strain SWE1, stronger effect = lower value",0.995
same,normalized growth,"locus YJR043C, strain POL32, stronger effect = lower value",0.984
same,normalized growth,"locus YJR075W, strain HOC1, stronger effect = lower value",1.01
same,normalized growth,"locus YLR039C, strain RIC1, stronger effect = lower value",0.981
same,normalized growth,"locus YLR058C, strain SHM2 (second series), stronger effect = lower value",0.991
same,normalized growth,"locus YLR085C, strain ARP6, stronger effect = lower value",0.953
same,normalized growth,"locus YLR262C, strain YPT6, stronger effect = lower value",1
same,normalized growth,"locus YML094W, strain GIM5, stronger effect = lower value",1.12
same,normalized growth,"locus YMR219W, strain ESC1, stronger effect = lower value",0.996
same,normalized growth,"locus YMR263W, strain SAP30, stronger effect = lower value",0.968
same,normalized growth,"locus YMR307W, strain GAS1, stronger effect = lower value",0.933
same,normalized growth,"locus YNL153C, strain GIM3, stronger effect = lower value",1.02
same,normalized growth,"locus YNL298W, strain CLA4 (second series), stronger effect = lower value",0.976
same,normalized growth,"locus YNL322C, strain KRE1, stronger effect = lower value",0.983
same,normalized growth,"locus YNR030W, strain Alg12, stronger effect = lower value",1.02
same,normalized growth,"locus YPL055C, strain LGE1, stronger effect = lower value",1.02
same,normalized growth,"locus YPL241C, strain CIN2, stronger effect = lower value",0.978
same,normalized growth,"locus YPR135W, strain CTF4, stronger effect = lower value",1.21
